Among the data in article PMC7862700, “An all-to-all approach to the identification of sequence-specific readers for epigenetic DNA modifications on cytosine” are binding signal values, retold here.

Experiment in all cases: DAPPL (digital affinity profiling via proximity ligation, sequencing); 10 mM Tris-HCl pH 7.5, 50 mM NaCl, 1 mM DTT, 4% glycerol, room temperature, 30 min; GST-TFs on glutathione beads, 16-mer random dsDNA library, 0.1% formaldehyde crosslink after washing; high values mean tight binding
Holding throughout (settings): protein: recombinant; tags: N-terminal GST; dsDNA, one strand shown

The target in one assay is T1, ELK1 (Homo sapiens, UniProt P19419 1-428).
T1 sequence: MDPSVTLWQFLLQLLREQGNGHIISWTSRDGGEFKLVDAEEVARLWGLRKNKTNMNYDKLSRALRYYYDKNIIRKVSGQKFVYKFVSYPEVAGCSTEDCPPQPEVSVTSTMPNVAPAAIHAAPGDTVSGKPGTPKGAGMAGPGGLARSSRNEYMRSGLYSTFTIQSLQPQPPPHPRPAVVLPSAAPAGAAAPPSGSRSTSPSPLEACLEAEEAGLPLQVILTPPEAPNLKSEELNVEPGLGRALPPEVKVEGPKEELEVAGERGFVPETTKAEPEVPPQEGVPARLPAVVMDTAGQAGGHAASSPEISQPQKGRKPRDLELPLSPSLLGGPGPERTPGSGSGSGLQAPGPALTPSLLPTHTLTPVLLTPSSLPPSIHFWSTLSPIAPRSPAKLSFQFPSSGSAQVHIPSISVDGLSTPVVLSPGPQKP
In outline:
(§1)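 The binding signal reported is, for every hexamer, its read frequency for a factor over its read frequency for the tag-only sample. Reads came from pools of yeast-expressed, GST-fused human transcription factors on glutathione beads, barcoded with DNA and mixed with that sample, which were incubated with 200 nmole of a random double-stranded 16-mer DNA library in Tris/NaCl/DTT/glycerol buffer at room temperature for 30 min. After washing, the pools were crosslinked with 0.1% formaldehyde, proximity-ligated with BsaI/T4 ligase for 1 h at 37 °C, PCR-amplified and sequenced on an Illumina NextSeq500.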

For the next assay, the target named is T2, GABPA (Homo sapiens, UniProt Q06546 1-454).
T2 sequence: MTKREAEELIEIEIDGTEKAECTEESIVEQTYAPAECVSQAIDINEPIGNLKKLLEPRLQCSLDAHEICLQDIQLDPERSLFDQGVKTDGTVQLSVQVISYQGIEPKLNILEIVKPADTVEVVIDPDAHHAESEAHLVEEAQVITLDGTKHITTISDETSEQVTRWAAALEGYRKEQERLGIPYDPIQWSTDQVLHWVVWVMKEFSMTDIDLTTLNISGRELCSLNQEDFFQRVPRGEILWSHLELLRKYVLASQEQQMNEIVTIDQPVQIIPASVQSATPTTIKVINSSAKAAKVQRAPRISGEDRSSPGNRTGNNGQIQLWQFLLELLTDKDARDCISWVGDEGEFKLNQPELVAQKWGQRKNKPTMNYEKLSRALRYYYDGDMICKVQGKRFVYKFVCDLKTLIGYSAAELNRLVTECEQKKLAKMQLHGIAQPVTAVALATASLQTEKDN
In short, it runs like this: as §1

The target in a further assay is T3, ERG (Homo sapiens, UniProt P11308 1-479).
T3 sequence: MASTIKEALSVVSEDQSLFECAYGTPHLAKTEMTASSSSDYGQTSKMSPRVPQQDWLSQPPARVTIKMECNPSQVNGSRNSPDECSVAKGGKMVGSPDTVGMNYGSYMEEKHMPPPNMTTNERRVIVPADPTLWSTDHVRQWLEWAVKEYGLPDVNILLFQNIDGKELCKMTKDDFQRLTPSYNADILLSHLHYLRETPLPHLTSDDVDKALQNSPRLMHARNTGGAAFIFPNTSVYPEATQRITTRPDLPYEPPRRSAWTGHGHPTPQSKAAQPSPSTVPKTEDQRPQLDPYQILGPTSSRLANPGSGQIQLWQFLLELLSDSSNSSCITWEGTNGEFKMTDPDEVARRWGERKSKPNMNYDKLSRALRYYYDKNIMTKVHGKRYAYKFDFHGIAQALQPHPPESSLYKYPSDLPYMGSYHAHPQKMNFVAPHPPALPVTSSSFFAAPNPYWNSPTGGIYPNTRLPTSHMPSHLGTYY
In short, it runs like this: as §1

A further assay addresses ELF1 (Homo sapiens, UniProt P32519 1-619). In outline: as §1
The target of the next assay is T4, EHF (Homo sapiens, UniProt Q9NZC4 1-300).
T4 sequence: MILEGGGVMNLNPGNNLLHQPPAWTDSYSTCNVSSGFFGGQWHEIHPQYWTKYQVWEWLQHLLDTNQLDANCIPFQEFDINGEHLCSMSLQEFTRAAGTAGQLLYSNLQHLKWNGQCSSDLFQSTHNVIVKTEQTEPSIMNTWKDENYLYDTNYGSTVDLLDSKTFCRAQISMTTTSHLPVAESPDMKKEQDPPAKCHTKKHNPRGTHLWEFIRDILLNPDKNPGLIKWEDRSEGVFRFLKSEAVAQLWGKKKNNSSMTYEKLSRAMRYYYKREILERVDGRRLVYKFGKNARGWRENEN
In outline:
as §1

For the next assay, the target named is SPIB (Homo sapiens, UniProt Q01892 1-262). In short, it runs like this: as §1
Sequence of SPIB (Q01892 whole entry): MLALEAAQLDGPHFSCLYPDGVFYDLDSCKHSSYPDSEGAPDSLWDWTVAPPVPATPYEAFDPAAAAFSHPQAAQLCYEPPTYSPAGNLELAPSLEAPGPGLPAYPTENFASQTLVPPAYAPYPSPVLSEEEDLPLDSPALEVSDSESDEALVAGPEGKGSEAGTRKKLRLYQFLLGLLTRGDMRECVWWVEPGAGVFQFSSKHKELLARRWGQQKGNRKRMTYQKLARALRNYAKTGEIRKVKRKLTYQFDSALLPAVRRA
The target in a further assay is T5, FEV (Homo sapiens, UniProt Q99581 1-238).
T5 sequence: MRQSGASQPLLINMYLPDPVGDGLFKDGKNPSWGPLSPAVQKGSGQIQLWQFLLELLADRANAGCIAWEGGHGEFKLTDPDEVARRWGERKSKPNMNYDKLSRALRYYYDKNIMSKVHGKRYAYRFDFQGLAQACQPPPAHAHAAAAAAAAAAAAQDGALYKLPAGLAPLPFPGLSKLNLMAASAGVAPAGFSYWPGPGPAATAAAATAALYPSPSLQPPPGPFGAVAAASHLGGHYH
In outline:
as §1

The target in another assay is ETV5 (Homo sapiens, UniProt P41161 1-510). In outline: as §1
Sequence of ETV5 (P41161 whole entry): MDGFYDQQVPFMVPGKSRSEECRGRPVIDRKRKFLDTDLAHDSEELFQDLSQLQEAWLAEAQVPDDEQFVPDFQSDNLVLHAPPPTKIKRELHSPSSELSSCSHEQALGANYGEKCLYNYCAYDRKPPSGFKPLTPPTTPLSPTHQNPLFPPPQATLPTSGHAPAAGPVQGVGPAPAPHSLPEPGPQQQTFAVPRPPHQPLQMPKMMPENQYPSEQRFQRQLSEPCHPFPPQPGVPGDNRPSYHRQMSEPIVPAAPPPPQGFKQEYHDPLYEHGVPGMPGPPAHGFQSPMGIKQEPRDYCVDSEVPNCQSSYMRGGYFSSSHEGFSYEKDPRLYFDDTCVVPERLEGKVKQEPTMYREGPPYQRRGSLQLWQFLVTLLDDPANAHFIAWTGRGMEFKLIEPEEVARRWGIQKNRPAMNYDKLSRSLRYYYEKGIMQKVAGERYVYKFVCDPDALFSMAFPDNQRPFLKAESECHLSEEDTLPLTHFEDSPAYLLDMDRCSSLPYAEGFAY
The next assay addresses ELF4 (Homo sapiens, UniProt Q99607 1-663). In short, it runs like this: as §1
The target of the next assay is T6, ELK4 (Homo sapiens, UniProt P28324-2 1-405).
T6 sequence: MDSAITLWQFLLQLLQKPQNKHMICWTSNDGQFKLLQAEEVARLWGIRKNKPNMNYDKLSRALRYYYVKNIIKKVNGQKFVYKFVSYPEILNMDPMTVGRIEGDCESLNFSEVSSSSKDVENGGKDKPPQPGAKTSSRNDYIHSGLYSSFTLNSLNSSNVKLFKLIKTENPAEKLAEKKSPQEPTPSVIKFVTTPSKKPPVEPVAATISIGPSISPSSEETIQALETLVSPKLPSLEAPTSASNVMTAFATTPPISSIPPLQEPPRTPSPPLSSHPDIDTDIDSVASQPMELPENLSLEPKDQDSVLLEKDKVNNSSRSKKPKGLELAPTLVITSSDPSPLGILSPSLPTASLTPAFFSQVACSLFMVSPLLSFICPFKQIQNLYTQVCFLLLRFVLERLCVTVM
In short, it runs like this:
as §1

The next assay deals with T7, ELF3 (Homo sapiens, UniProt P78545 1-371).
T7 sequence: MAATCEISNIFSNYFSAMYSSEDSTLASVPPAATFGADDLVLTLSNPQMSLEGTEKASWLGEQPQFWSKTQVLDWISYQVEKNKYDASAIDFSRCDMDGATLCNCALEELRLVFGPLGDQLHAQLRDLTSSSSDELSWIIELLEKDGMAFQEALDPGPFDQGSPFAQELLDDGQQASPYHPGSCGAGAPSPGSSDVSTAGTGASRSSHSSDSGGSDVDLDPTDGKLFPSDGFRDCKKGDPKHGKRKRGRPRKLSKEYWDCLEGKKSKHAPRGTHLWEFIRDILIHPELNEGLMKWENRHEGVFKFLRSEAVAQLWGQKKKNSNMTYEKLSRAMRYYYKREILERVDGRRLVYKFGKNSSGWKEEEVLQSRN
In outline:
as §1

In another assay the target is ETV1 (Homo sapiens, UniProt P50549 1-477). In outline: as §1
Sequence of ETV1 (P50549 whole entry): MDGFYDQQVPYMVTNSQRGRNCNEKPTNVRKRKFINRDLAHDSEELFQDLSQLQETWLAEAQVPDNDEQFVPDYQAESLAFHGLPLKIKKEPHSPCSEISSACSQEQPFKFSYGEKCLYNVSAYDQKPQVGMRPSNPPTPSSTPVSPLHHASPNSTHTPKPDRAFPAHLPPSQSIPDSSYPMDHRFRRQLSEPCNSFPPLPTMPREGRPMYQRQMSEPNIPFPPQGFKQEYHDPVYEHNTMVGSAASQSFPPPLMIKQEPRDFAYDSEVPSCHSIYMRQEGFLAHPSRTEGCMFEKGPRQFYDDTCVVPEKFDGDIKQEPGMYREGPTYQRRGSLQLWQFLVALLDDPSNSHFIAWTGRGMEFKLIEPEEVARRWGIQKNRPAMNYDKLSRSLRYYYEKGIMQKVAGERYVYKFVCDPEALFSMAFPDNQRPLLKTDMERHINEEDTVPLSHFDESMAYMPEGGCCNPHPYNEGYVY
The next assay has as its target T8, ERF (Homo sapiens, UniProt P50548 1-548).
T8 sequence: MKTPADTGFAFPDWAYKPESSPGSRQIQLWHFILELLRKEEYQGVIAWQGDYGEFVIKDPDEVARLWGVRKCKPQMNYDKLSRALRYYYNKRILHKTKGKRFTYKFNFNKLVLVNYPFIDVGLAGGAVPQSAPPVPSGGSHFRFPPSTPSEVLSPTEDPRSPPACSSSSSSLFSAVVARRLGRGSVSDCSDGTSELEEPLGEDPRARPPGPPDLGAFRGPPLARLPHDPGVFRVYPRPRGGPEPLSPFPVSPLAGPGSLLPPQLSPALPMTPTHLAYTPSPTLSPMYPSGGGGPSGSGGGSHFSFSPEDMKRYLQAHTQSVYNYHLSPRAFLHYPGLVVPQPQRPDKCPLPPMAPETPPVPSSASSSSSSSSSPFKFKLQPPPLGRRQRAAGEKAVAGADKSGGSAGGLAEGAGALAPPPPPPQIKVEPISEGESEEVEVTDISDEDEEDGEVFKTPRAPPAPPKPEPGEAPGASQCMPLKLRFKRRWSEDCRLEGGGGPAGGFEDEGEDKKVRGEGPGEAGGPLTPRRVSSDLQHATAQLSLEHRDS
In outline: as §1

Another assay deals with T9, ETV3L (Homo sapiens, UniProt Q6ZN32 1-361).
T9 sequence: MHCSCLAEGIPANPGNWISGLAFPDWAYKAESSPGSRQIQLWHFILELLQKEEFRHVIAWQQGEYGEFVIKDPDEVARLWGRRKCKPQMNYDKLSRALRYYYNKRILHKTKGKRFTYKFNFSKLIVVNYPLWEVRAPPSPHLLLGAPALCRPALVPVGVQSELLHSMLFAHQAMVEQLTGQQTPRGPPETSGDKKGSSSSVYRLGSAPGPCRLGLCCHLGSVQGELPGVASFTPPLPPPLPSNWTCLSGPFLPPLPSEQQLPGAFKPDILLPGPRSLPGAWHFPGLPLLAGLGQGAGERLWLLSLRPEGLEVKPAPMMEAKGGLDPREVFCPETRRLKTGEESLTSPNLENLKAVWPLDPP
In outline: as §1

The next assay addresses T10, ETS2 (Homo sapiens, UniProt P15036 1-469).
T10 sequence: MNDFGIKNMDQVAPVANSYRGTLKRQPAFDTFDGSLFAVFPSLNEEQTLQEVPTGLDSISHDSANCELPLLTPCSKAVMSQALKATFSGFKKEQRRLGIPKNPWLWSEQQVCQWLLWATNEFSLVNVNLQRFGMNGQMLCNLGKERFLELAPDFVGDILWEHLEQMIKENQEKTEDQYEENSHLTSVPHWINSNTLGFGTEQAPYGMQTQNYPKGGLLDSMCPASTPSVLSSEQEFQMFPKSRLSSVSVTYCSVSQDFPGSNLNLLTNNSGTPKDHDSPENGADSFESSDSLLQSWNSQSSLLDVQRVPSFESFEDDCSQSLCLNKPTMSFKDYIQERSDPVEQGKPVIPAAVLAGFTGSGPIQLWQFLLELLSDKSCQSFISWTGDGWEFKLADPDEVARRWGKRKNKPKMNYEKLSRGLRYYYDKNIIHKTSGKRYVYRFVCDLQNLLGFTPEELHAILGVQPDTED
In short, it runs like this: as §1

The target of another assay is T11, SPDEF (Homo sapiens, UniProt O95238 1-335).
T11 sequence: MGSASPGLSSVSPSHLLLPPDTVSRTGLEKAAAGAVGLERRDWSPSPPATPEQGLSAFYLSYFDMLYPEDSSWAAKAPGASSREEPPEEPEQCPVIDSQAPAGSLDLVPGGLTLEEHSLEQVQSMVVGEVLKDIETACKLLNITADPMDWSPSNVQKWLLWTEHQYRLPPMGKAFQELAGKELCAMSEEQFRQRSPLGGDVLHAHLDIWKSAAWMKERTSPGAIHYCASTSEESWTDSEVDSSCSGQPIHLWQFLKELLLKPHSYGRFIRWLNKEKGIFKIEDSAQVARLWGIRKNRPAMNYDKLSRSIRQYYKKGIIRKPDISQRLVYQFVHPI
In short, it runs like this:
as §1

Another assay deals with T12, ETV7 (Homo sapiens, UniProt Q9Y603 1-341).
T12 sequence: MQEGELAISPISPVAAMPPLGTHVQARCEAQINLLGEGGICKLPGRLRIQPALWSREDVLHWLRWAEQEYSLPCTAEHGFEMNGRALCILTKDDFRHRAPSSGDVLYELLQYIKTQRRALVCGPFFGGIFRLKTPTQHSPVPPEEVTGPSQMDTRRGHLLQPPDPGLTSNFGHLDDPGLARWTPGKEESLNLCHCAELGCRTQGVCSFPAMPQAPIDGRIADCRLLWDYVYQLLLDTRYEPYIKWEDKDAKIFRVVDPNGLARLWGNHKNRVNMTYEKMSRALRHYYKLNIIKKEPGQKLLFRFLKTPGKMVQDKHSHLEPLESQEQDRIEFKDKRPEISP
In short, it runs like this: as §1

The next assay concerns the target T13, ETV3 (Homo sapiens, UniProt P41162-2 1-143).
T13 sequence: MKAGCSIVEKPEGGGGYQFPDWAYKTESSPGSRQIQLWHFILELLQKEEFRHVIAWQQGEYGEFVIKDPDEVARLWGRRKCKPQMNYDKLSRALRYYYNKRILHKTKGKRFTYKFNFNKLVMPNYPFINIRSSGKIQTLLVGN
In outline: as §1

For the next assay, the target named is ETV6 (Homo sapiens, UniProt P41212 1-452). In outline: as §1
Sequence of ETV6 (P41212 whole entry): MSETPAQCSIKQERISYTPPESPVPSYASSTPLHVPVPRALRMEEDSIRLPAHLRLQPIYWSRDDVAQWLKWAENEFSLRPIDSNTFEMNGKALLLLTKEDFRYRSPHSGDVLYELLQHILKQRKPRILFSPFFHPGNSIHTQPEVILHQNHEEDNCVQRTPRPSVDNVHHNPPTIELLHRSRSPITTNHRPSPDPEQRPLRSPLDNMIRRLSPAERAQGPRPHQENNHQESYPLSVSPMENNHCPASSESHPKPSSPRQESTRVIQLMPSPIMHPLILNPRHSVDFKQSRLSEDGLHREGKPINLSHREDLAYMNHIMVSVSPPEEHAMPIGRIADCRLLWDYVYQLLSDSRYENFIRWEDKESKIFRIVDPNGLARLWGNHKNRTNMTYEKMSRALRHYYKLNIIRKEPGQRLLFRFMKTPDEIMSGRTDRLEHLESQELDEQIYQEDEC

Sequence of ELF1 (P32519 whole entry): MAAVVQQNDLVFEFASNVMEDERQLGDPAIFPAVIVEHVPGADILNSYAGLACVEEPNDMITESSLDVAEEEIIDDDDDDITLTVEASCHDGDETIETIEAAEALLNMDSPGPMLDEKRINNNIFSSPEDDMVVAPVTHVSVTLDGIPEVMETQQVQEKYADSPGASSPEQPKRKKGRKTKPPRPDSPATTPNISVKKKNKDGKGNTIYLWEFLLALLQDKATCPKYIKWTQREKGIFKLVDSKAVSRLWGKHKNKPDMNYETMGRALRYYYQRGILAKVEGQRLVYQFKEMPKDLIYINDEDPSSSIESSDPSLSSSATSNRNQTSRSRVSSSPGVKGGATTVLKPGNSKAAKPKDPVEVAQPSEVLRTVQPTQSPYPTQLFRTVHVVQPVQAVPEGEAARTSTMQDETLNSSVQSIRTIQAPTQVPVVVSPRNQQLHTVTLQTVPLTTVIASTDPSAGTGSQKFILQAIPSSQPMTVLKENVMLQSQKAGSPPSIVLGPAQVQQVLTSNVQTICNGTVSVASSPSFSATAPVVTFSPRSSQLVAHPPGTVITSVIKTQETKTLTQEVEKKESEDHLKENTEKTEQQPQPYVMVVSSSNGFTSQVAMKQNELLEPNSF
Sequence of ELF4 (Q99607 whole entry): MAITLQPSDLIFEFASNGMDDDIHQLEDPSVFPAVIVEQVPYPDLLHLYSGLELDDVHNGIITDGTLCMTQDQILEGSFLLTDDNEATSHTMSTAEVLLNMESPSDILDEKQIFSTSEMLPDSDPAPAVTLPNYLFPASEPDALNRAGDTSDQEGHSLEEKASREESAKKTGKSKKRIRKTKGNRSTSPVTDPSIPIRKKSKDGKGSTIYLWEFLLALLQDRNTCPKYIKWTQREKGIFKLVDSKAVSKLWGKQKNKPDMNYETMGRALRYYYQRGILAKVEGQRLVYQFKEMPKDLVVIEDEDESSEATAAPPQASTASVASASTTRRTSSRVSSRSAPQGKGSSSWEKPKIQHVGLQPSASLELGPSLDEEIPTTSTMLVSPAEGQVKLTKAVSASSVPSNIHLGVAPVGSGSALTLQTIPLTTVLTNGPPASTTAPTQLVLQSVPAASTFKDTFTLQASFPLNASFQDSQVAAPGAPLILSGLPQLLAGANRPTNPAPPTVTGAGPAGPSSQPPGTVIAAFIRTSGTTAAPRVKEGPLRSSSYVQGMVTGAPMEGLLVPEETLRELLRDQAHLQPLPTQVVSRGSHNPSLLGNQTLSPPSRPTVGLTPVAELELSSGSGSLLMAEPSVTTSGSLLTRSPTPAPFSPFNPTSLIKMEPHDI

Consider ATAATG, for which the binding signal in the assay with ELK1 is 1.1 fold enrichment (6-mer frequency, TF over GST control); with GABPA, 1.06 fold enrichment (6-mer frequency, TF over GST control); with ERG it was 1.03 fold enrichment (6-mer frequency, TF over GST control); in the assay with ELF1, 1.11 fold enrichment (6-mer frequency, TF over GST control); in the assay with EHF, 1.14 fold enrichment (6-mer frequency, TF over GST control); in the assay with SPIB it was 1.19 fold enrichment (6-mer frequency, TF over GST control). Besides, the binding signal in the assay with FEV is 1.08 fold enrichment (6-mer frequency, TF over GST control); in the assay with ETV5 it was 1.09 fold enrichment (6-mer frequency, TF over GST control); in the assay with ELF4, 1.06 fold enrichment (6-mer frequency, TF over GST control); with ELK4, 1.16 fold enrichment (6-mer frequency, TF over GST control); with ELF3 it was 1.03 fold enrichment (6-mer frequency, TF over GST control); with ETV1, 1.16 fold enrichment (6-mer frequency, TF over GST control). In addition, the binding signal with ERF is 1.09 fold enrichment (6-mer frequency, TF over GST control); with ETV3L, 1.2 fold enrichment (6-mer frequency, TF over GST control); with ETS2, 1.14 fold enrichment (6-mer frequency, TF over GST control); in the assay with SPDEF it was 1.06 fold enrichment (6-mer frequency, TF over GST control); in the assay with ETV7, 1.01 fold enrichment (6-mer frequency, TF over GST control); with ETV3, 1.09 fold enrichment (6-mer frequency, TF over GST control). Further, the binding signal with ETV6 is 1.09 fold enrichment (6-mer frequency, TF over GST control).
